# Results with a measured potency or affinity are listed apart.
# Legend:
# Klebsiella pneumoniae = settings: Concentration 32 ug.mL-1;; ASSAY_TEST Inhibition of Bacterial Growth; detection method Absorption (OD600); MEDIA CAMHB; plate type 384well; NBS; CORNING #3640; time 18 hr
# Candida albicans = settings: Concentration 32 ug.mL-1; ASSAY_TEST Inhibition of Fungal Growth; detection method Absorption (OD530)
# Cryptococcus neoformans = settings: Concentration 32 ug.mL-1; ASSAY_TEST Inhibition of Fungal Growth; detection method Resazurin; Absorption (OD600-OD570); plate type 384well; NBS; CORNING #3640
structure (smiles),measurement,setting,value
COc1ccc(-c2cc3c4nnc(SCC(=O)NCc5ccc(Cl)cc5)n4ccn3n2)cc1,Inhibition,Klebsiella pneumoniae,6.35%
same,Inhibition,Candida albicans,-0.75%
same,Inhibition,Cryptococcus neoformans,-28.86%
COc1cccc(-n2ccn3c(SC(C)C(=O)c4ccc(C)c(C)c4)nnc3c2=O)c1 (stereo not given),Inhibition,Klebsiella pneumoniae,3.32%
same,Inhibition,Candida albicans,2.99%
same,Inhibition,Cryptococcus neoformans,-3.88%
O=C(Cn1nc2c(SC3CCCCC3)nccn2c1=O)Nc1cccc(Cl)c1,Inhibition,Klebsiella pneumoniae,-2.02%
same,Inhibition,Candida albicans,27.21%
same,Inhibition,Cryptococcus neoformans,-17.97%
Cc1nnc2ccc(S(=O)(=O)N(Cc3ccccc3F)c3cccc(Cl)c3)cn12,Inhibition,Klebsiella pneumoniae,8.99%
same,Inhibition,Candida albicans,-0.66%
same,Inhibition,Cryptococcus neoformans,-11.57%
CCCCN(C)C(=O)CSc1nnc2c(=O)n(Cc3ccc(F)cc3)ccn12,Inhibition,Klebsiella pneumoniae,14.76%
same,Inhibition,Candida albicans,-0.35%
same,Inhibition,Cryptococcus neoformans,-33.57%
Cc1cc(C)c(NC(=O)Cn2nc3ccc(SC(C)(C)C)nn3c2=O)c(C)c1,Inhibition,Klebsiella pneumoniae,14.36%
same,Inhibition,Candida albicans,2.38%
same,Inhibition,Cryptococcus neoformans,-25.26%
O=C(Cn1nc2c(N3CCOCC3)nc3ccccc3n2c1=O)Nc1ccccc1Br,Inhibition,Klebsiella pneumoniae,11.27%
same,Inhibition,Candida albicans,1.17%
same,Inhibition,Cryptococcus neoformans,-27.52%
COc1ccc(C(C)NC(=O)CCc2nnc3ccc(-c4ccc(C)c(C)c4)nn23)cc1OC (stereo not given),Inhibition,Klebsiella pneumoniae,11.56%
same,Inhibition,Candida albicans,3.04%
same,Inhibition,Cryptococcus neoformans,-6.29%
Cc1cc(C)cc(N(Cc2ccccc2)S(=O)(=O)c2cccn3c(C)nnc23)c1,Inhibition,Klebsiella pneumoniae,-0.64%
same,Inhibition,Candida albicans,2%
same,Inhibition,Cryptococcus neoformans,-6.56%
COc1ccccc1-n1ccn2c(SCc3ccc(Cl)cc3)nnc2c1=O,Inhibition,Klebsiella pneumoniae,8.98%
same,Inhibition,Candida albicans,1.6%
same,Inhibition,Cryptococcus neoformans,-13.63%
CCCCc1ccc(NC(=O)Cn2c(=O)c3nnc(CCC)n3c3ccccc32)cc1,Inhibition,Klebsiella pneumoniae,6.31%
same,Inhibition,Candida albicans,4.08%
same,Inhibition,Cryptococcus neoformans,-20.48%
O=c1c2nn(Cc3ccc([N+](=O)[O-])cc3)c(=O)n2ccn1-c1ccccc1,Inhibition,Klebsiella pneumoniae,13.17%
same,Inhibition,Candida albicans,3.56%
same,Inhibition,Cryptococcus neoformans,-7.73%
Cc1ccc(CNC(=O)Cn2nc3c(Oc4ccccc4C)nccn3c2=O)cc1,Inhibition,Klebsiella pneumoniae,12.47%
same,Inhibition,Candida albicans,1.06%
same,Inhibition,Cryptococcus neoformans,-7.58%
COc1cccc(-n2ccn3c(SCC(=O)c4cccc(Cl)c4)nnc3c2=O)c1,Inhibition,Klebsiella pneumoniae,6.31%
same,Inhibition,Candida albicans,2.28%
same,Inhibition,Cryptococcus neoformans,-6.56%
COc1ccc(N(Cc2cccc(C)c2)S(=O)(=O)c2ccc3nncn3c2)cc1,Inhibition,Klebsiella pneumoniae,-1.75%
same,Inhibition,Candida albicans,4.35%
same,Inhibition,Cryptococcus neoformans,-8.71%
CCc1nnc2c(S(=O)(=O)N(Cc3ccccc3Cl)c3ccccc3)cccn12,Inhibition,Klebsiella pneumoniae,6.34%
same,Inhibition,Candida albicans,3.28%
same,Inhibition,Cryptococcus neoformans,-4.36%
CC(=O)c1cccc(NC(=O)CSc2nc3ccccc3n3c(C)nnc23)c1,Inhibition,Klebsiella pneumoniae,2.18%
same,Inhibition,Candida albicans,5.91%
same,Inhibition,Cryptococcus neoformans,-6.11%
CCOc1ccc(NC(=O)Cn2nc3ccc(Sc4cccc(F)c4)nn3c2=O)cc1,Inhibition,Klebsiella pneumoniae,0.85%
same,Inhibition,Candida albicans,6.64%
same,Inhibition,Cryptococcus neoformans,-8.03%
CCCc1nnc2c(=O)n(CC(=O)Nc3cccc(C(C)=O)c3)c3ccccc3n12,Inhibition,Klebsiella pneumoniae,-4.73%
same,Inhibition,Candida albicans,6.89%
same,Inhibition,Cryptococcus neoformans,-25.21%
Cc1ccc(C)c(Cn2nc3ccc(-c4ccc(C)c(C)c4)nn3c2=O)c1,Inhibition,Klebsiella pneumoniae,12.73%
same,Inhibition,Candida albicans,1.53%
same,Inhibition,Cryptococcus neoformans,-14.79%
CCOc1ccccc1CNC(=O)CCc1nnc2ccc(-c3ccccc3)nn12,Inhibition,Klebsiella pneumoniae,9.31%
same,Inhibition,Candida albicans,0.83%
same,Inhibition,Cryptococcus neoformans,-22.57%
COc1ccc(-c2cc3c4nnc(SCC(=O)Nc5cccc(C#N)c5)n4ccn3n2)cc1,Inhibition,Klebsiella pneumoniae,2.25%
same,Inhibition,Candida albicans,13.14%
same,Inhibition,Cryptococcus neoformans,-16.67%
CCCN(C)c1nccn2c(=O)n(CC(=O)Nc3ccc(Br)cc3)nc12,Inhibition,Klebsiella pneumoniae,7.69%
same,Inhibition,Candida albicans,3.8%
same,Inhibition,Cryptococcus neoformans,-7.69%
O=c1n(Cc2ccccc2F)nc2ccc(S(=O)(=O)N3CCCCCC3)cn12,Inhibition,Klebsiella pneumoniae,2.58%
same,Inhibition,Candida albicans,0.84%
same,Inhibition,Cryptococcus neoformans,-9.24%
COC(=O)c1ccc(NC(=O)Cn2nc3ccc(S(=O)(=O)C4CCCCC4)nn3c2=O)cc1,Inhibition,Klebsiella pneumoniae,9.79%
same,Inhibition,Candida albicans,17.49%
same,Inhibition,Cryptococcus neoformans,-8.73%
O=S(=O)(c1ccc2nncn2c1)N(Cc1ccc(F)cc1)c1ccc(F)c(F)c1,Inhibition,Klebsiella pneumoniae,5.64%
same,Inhibition,Candida albicans,2.31%
same,Inhibition,Cryptococcus neoformans,-6.65%
O=C(Cn1nc2ccc(-c3ccc(Cl)cc3)nn2c1=O)NC1CCCC1,Inhibition,Klebsiella pneumoniae,16.69%
same,Inhibition,Candida albicans,1.09%
same,Inhibition,Cryptococcus neoformans,-13.05%
O=C(Cn1nc2c(Oc3ccc(Cl)cc3)nccn2c1=O)Nc1ccc2c(c1)OCO2,Inhibition,Klebsiella pneumoniae,8.17%
same,Inhibition,Candida albicans,2.32%
same,Inhibition,Cryptococcus neoformans,-10.77%
CC(C)(C)OC(=O)CN(c1ccc2c(c1)OCCO2)S(=O)(=O)c1ccc2nncn2c1,Inhibition,Klebsiella pneumoniae,11.52%
same,Inhibition,Candida albicans,1.39%
same,Inhibition,Cryptococcus neoformans,-8.21%
COc1ccccc1Cn1c(=O)c2sccc2n2c(=O)n(Cc3cccc(Br)c3)nc12,Inhibition,Klebsiella pneumoniae,0.7%
same,Inhibition,Candida albicans,-0.62%
same,Inhibition,Cryptococcus neoformans,-14.71%
CC(C)Cn1c(=O)c2sccc2n2c(=O)n(Cc3cccc(Br)c3)nc12,Inhibition,Klebsiella pneumoniae,8.23%
same,Inhibition,Candida albicans,-0.42%
same,Inhibition,Cryptococcus neoformans,-24.19%
O=C(Cn1nc2c(N3CCOCC3)nccn2c1=O)NCc1ccc(Cl)cc1,Inhibition,Klebsiella pneumoniae,8.43%
same,Inhibition,Candida albicans,3.53%
same,Inhibition,Cryptococcus neoformans,-3.97%
Cc1ccc(-n2ccn3c(=O)n(Cc4c(F)cccc4Cl)nc3c2=O)cc1C,Inhibition,Klebsiella pneumoniae,16.81%
same,Inhibition,Candida albicans,1.02%
same,Inhibition,Cryptococcus neoformans,-16.44%
CC(C)Cn1c(=O)c2ccc(C(=O)NC3CCCCC3)cc2n2c(=O)n(CC#N)nc12,Inhibition,Klebsiella pneumoniae,10.69%
same,Inhibition,Candida albicans,-0.09%
same,Inhibition,Cryptococcus neoformans,-19.28%
CC(C)c1nnc2c(=O)n(CC(=O)Nc3cccc(C#N)c3)c3ccccc3n12,Inhibition,Klebsiella pneumoniae,14.72%
same,Inhibition,Candida albicans,2.88%
same,Inhibition,Cryptococcus neoformans,-33.67%
CCc1nnc2c(=O)n(CC(=O)Nc3cc(Cl)ccc3Cl)c3ccccc3n12,Inhibition,Klebsiella pneumoniae,6.11%
same,Inhibition,Candida albicans,2.89%
same,Inhibition,Cryptococcus neoformans,-19.25%
CCc1ccccc1Sc1nccn2c(=O)n(CC(=O)Nc3cc(Cl)c(OC)cc3OC)nc12,Inhibition,Klebsiella pneumoniae,-2.45%
same,Inhibition,Candida albicans,17.44%
same,Inhibition,Cryptococcus neoformans,-4.37%
CCc1ccccc1NC(=O)CSc1nnc2c(=O)n(-c3ccccc3)ccn12,Inhibition,Klebsiella pneumoniae,11.56%
same,Inhibition,Candida albicans,-0.14%
same,Inhibition,Cryptococcus neoformans,-23.92%
CC(C)(C)S(=O)(=O)c1ccc2nn(CC(=O)Nc3ccc(Br)cc3)c(=O)n2n1,Inhibition,Klebsiella pneumoniae,6.53%
same,Inhibition,Candida albicans,2.28%
same,Inhibition,Cryptococcus neoformans,-17.49%
CC(C)c1ccc(N(Cc2ccccc2F)S(=O)(=O)c2cccn3cnnc23)cc1,Inhibition,Klebsiella pneumoniae,6.21%
same,Inhibition,Candida albicans,-0.83%
same,Inhibition,Cryptococcus neoformans,-6.6%
COc1cc(NC(=O)Cn2nc3c(Oc4ccccc4)nccn3c2=O)cc(OC)c1,Inhibition,Klebsiella pneumoniae,11.9%
same,Inhibition,Candida albicans,-1.97%
same,Inhibition,Cryptococcus neoformans,-7.5%
COc1ccc(NC(=O)Cn2nc3c(Sc4ccccc4)nccn3c2=O)c(OC)c1,Inhibition,Klebsiella pneumoniae,2.54%
same,Inhibition,Candida albicans,2.27%
same,Inhibition,Cryptococcus neoformans,-16.55%
Cc1nnc2c(=O)n(CC(=O)Nc3cccc(Cl)c3)c3ccccc3n12,Inhibition,Klebsiella pneumoniae,15.43%
same,Inhibition,Candida albicans,-0.29%
same,Inhibition,Cryptococcus neoformans,-13.95%
Cc1cc(C)c(C(=O)CSc2nnc3c(=O)n(-c4ccc(F)cc4)ccn23)cc1C,Inhibition,Klebsiella pneumoniae,7.49%
same,Inhibition,Candida albicans,4.64%
same,Inhibition,Cryptococcus neoformans,-8.78%
CCCCOc1ccc(-c2cc3c4nnc(SCC(=O)Nc5cccc(C(C)=O)c5)n4ccn3n2)cc1,Inhibition,Klebsiella pneumoniae,9.96%
same,Inhibition,Candida albicans,5.2%
same,Inhibition,Cryptococcus neoformans,-6.36%
O=C(CSc1nnc2c3cc(-c4ccc(F)cc4)nn3ccn12)Nc1ccccc1C(F)(F)F,Inhibition,Klebsiella pneumoniae,-6.96%
same,Inhibition,Candida albicans,5.14%
same,Inhibition,Cryptococcus neoformans,-18.14%
CCc1ccccc1Sc1nccn2c(=O)n(CC(=O)Nc3ccc(C)cc3C)nc12,Inhibition,Klebsiella pneumoniae,5.62%
same,Inhibition,Candida albicans,1.23%
same,Inhibition,Cryptococcus neoformans,-14.18%
COc1ccc(NC(=O)Cn2nc3c4cc(-c5ccc(F)cc5)nn4ccn3c2=O)c(OC)c1,Inhibition,Klebsiella pneumoniae,14.79%
same,Inhibition,Candida albicans,2.08%
same,Inhibition,Cryptococcus neoformans,-15.48%
CCc1cccc(NC(=O)Cn2nc3c(SCc4ccc(Cl)cc4)nccn3c2=O)c1,Inhibition,Klebsiella pneumoniae,7.77%
same,Inhibition,Candida albicans,22.52%
same,Inhibition,Cryptococcus neoformans,-20.82%
Cc1nnc2c(S(=O)(=O)N(Cc3cccc(F)c3)c3ccc(C(C)C)cc3)cccn12,Inhibition,Klebsiella pneumoniae,9.6%
same,Inhibition,Candida albicans,6.76%
same,Inhibition,Cryptococcus neoformans,-6.4%
Cc1cc(C)cc(N(Cc2cc(C)ccc2C)S(=O)(=O)c2cccn3c(C)nnc23)c1,Inhibition,Klebsiella pneumoniae,4.69%
same,Inhibition,Candida albicans,1.02%
same,Inhibition,Cryptococcus neoformans,-8.76%
COc1ccc(NC(=O)Cn2nc3c4cc(-c5cc(C)ccc5C)nn4ccn3c2=O)c(OC)c1,Inhibition,Klebsiella pneumoniae,9.51%
same,Inhibition,Candida albicans,3.64%
same,Inhibition,Cryptococcus neoformans,-9.3%
CCc1nnc2ccc(S(=O)(=O)N(Cc3cccc(OC)c3)c3ccc(F)cc3)cn12,Inhibition,Klebsiella pneumoniae,3.57%
same,Inhibition,Candida albicans,1.64%
same,Inhibition,Cryptococcus neoformans,-8.65%
CCc1cccc(NC(=O)Cn2nc3ccc(SC(C)C)nn3c2=O)c1,Inhibition,Klebsiella pneumoniae,7.23%
same,Inhibition,Candida albicans,12.21%
same,Inhibition,Cryptococcus neoformans,-12.08%
CC(C)Cn1c(=O)c2sccc2n2c(=O)n(Cc3ccc(N4CCCC4=O)cc3)nc12,Inhibition,Klebsiella pneumoniae,9.72%
same,Inhibition,Candida albicans,1.08%
same,Inhibition,Cryptococcus neoformans,-27.68%
COc1ccc(NC(=O)c2ccc3nn(CC(=O)Nc4ccc(C)c(F)c4)c(=O)n3c2)cc1,Inhibition,Klebsiella pneumoniae,0.39%
same,Inhibition,Candida albicans,10.47%
same,Inhibition,Cryptococcus neoformans,-14.12%
Cc1ccc(C)c(NC(=O)Cn2nc3c4cc(-c5ccc(C)c(C)c5)nn4ccn3c2=O)c1,Inhibition,Klebsiella pneumoniae,5.73%
same,Inhibition,Candida albicans,-1.76%
same,Inhibition,Cryptococcus neoformans,-22.88%
O=C(Cn1nc2c3cc(-c4ccc(F)cc4)nn3ccn2c1=O)N1CCCc2ccccc21,Inhibition,Klebsiella pneumoniae,8.12%
same,Inhibition,Candida albicans,1.02%
same,Inhibition,Cryptococcus neoformans,-21.22%
O=C(Cn1nc2ccc(-c3ccccc3)nn2c1=O)Nc1ccc(F)cc1,Inhibition,Klebsiella pneumoniae,7.53%
same,Inhibition,Candida albicans,0.88%
same,Inhibition,Cryptococcus neoformans,-10.36%
Cc1oc(-c2ccc(OC(C)C)cc2)nc1CSc1nc2ccccc2n2c(C(C)C)nnc12,Inhibition,Klebsiella pneumoniae,-1.3%
same,Inhibition,Candida albicans,23.86%
same,Inhibition,Cryptococcus neoformans,-18.35%

# — ChEMBL document CHEMBL4513146, “CO-ADD screening of Karazin Kharkiv National University (Ukraine) compounds”
